# TrxR1 substrate: is turned over as a substrate by rat TrxR1; purified TrxR1 substrate turnover, NADPH consumption readout; Potency, µM (series often up to 114 µM), without a hit: top-dose activity change, negative = substrate turnover; 390,000 tested, 0.01% active; AID 588456; note: % is set by controls: 0 for no effect and ±100 for the full control effect; nearly all actives have a fitted effect of over 50% in size
#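 Rat TrxR1, dispensed at 90 nM, was prereduced with 400 uM NADPH (final) for 5 min at ~22 deg C, then incubated with compound 15 min before 400 uM selenite. A first-read NADPH fluorescence drop versus no-compound background flagged substrates.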
# IDH1 R132H inh: inhibitors of human mutant IDH1 R132H; Potency, µM (series often up to 76.6 µM), for inactives: at the highest dose activity change, negative = inhibition, most hits filed as inhibitors; 390,000 tested, 0.093% active; IDH1-R132H enzyme, NADPH consumption, diaphorase/resazurin fluorescence; AID 602179; O75874; note: % is set by controls: 0 for no effect and ±100 for the full control effect; nearly all actives have a fitted effect of over 65% in size
#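 IDH1-R132H (0.5 ug/mL) preincubated 30 min with compound, then NADPH (0.016 mM) and alpha-KG (2 mM) added; 80 min at RT, pH 7.5. Remaining NADPH coupled via diaphorase/resazurin to fluorescence (540/590 nm); concentration-response curves normalized to no-enzyme control.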
# GLP-1R agonist: activates the human GLP-1 receptor. Potency, µM (doses to about 45.6 µM), inactives show at the top dose activation, usual class: activators. AID 624172. 380,000 tested, 0.007% active. HEK293 GLP-1R CRE-luciferase, luminescence, 4-6 h; cells express a hypersensitive GLP-1R form. P43220; note: % of control where 0% means no effect
# Target sequence (P43220 whole entry, looked up): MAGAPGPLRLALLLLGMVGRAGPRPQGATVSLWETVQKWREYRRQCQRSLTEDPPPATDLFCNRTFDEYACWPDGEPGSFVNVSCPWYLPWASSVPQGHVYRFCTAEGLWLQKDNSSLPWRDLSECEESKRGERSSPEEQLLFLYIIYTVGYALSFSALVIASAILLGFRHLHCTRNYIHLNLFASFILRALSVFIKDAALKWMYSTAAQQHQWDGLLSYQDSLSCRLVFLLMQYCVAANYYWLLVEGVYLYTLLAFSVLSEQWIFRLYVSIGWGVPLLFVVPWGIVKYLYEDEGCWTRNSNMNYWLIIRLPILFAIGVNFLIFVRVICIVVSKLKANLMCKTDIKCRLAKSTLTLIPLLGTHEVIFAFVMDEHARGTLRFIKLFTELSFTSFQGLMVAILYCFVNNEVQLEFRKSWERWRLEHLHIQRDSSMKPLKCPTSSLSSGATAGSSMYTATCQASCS
# TrxR1 inh: inhibitors of rat thioredoxin reductase 1; 390,000 tested, 1% active; Potency, µM (highest dose often 114 µM), for the others: at the highest dose activity change, negative = inhibition, hits mostly inhibitors; recombinant rTrxR1, NADPH fluorescence consumption, selenite substrate; O89049; note: % is set by controls: 0 for no effect and ±100 for the full control effect; nearly all actives have a fitted effect of over 65% in size
#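 Rat TrxR1 (90 nM in the dispensed reagent) was pre-reduced with 400 uM NADPH for 5 min at room temperature, then incubated with compound for 15 min. After 400 uM selenite was added, NADPH fluorescence (Ex 340/Em 450 nm) was followed for 8 min.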
# GLP-1R inv ag: GLP-1 receptor (human) inverse agonism | P43220 | HEK293 GLP-1R CRE-luciferase, luminescence, 24 h; GLP-1R form is constitutively active | 410,000 tested, 1.6% active | Potency, µM (titrated, usually from 38.3 µM), without a hit: top-dose activity change, negative = inhibition, actives largely listed as inhibitors; note: % is set by controls: 0 for no effect and ±100 for the full control effect; nearly all actives have a fitted effect of over 55% in size
#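 Readout was luciferase luminescence, measured 12 min after detection reagent at room temperature. Beforehand, GLP-1R reporter HEK293 cells had sat 12 h, then received compounds for 24 hr at 37 deg C.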
# GLP1R cytotox: cytotoxicity counter-screen for GLP-1 receptor inverse agonists. HEK293 cAMP-luciferase reporter cells, luminescence, 24 h. Potency, µM (highest dose often 38.3 µM), for inactives: at the top dose activity change, negative = inhibition, most hits filed as inhibitors. 410,000 tested, 0.13% active. AID 624418;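 note: loss of luciferase light is scored as toxicity; % is set by controls: 0 for no effect and ±100 for the full control effect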
#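 Luminescence readout: signal drop marks cytotoxicity. Plated cells grew 12 h at 37 °C, 5% CO2, received 23 nL compound for 24 h, then got luciferase reagent, read after 12 min at RT.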
# An asterisk follows results filed as active; ? = inconclusive; · = no result given; ! = not confirmed by another sample; [ ] = another dose, or the depositor's remark. Only some compounds are listed: those with a hit (about 2.7% of all), similar ones and a draw of the others. Calls come from the whole dose curve; as a rule, active = well fitted curve in the direction sought with a large enough effect; inconclusive = small, poorly fitted or top-dose-only effect, or another doubt; inactive = no such curve, though single readings can be large; an effect the other way counts as inactive or inconclusive. Potency is the fitted concentration of half-maximal effect.
SMILES,TrxR1 substrate,IDH1 R132H inh,GLP-1R agonist,TrxR1 inh,GLP-1R inv ag,GLP1R cytotox
O=c1c2ccccc2nc(-c2ccccc2)n1-c1cccnc1,4.1%,0.0%,-0.4%,15.1%,-5.7%,-25.3%
C=C1C(=O)O[C@H]2[C@H]1[C@H](OC(=O)CC(=O)O[C@@H]1C[C@@H](C)[C@@H]3C=CC(=O)[C@@]3(C)[C@H]3OC(=O)C(=C)[C@H]13)C[C@@H](C)[C@H]1C=CC(=O)[C@]12C,7.9%[57.1 µM],13.3%,-5.8%,?,?,?
C[C@H]1[C@@H](OS(=O)(=O)O)C[C@@H]2C[C@H]([C@@H](O)c3cc(=O)[nH]c(=O)[nH]3)NC3=NC[C@H]1N32,7.2%,10.0%,-10.0%,0.0%,2.51µM*,·
COc1c(C)cc(C(=O)C2CCCN(Cc3ccccn3)C2)cc1C (stereo not drawn),-1.2%,-12.1%,20.3%,-4.3%,2.82µM*,?
O=C1CC(NC(=O)C(F)(F)F)=NN1c1ccccc1,-0.9%,-12.2%,-9.2%,8.6%,2.51µM*,?
CCN(CC)CCCNc1nc(-n2nc(C)cc2C)nc2sc3c(c12)CC(C)(C)OC3,9.2%[2.29 µM],4.6%,-3.5%,1.9%[57.1 µM],?,?
CCOC(=O)c1c(C=O)c2ccccc2n1Cc1ccccc1,-9.7%,6.4%,24.6%,-14.5%,10µM*,-5.2%
CC(=O)Nc1cc(-c2cccc(C(=O)NCCN(C)C)c2)cn2c(-c3cccc(C(F)(F)F)c3)cnc12,·,·,2.0%,·,?,?
O=C(Nc1ccc2nc(SCC(=O)N3CCCc4ccccc43)sc2c1)c1cccc(F)c1,9.6%,-2.9%,·,39.3%,?,-14.6%
CCC1CSC(=Nc2ccc(C)cc2)N1C(=O)CN1C(=O)NC2(CCCC2)C1=O (stereo not drawn),-9.4%,4.1%,-8.5%,-3.5%,?,?
C=C1[C@@H](C)[C@H]2[C@H](Cc3ccccc3)NC(=O)[C@]23OC(=O)/C=C/[C@H](O)CCC[C@@H](C)C/C=C/[C@H]3[C@@H]1O,3.8%,-6.0%,-1.1%,50.1µM*!,?,-30.8%
Cc1ccc(NC(=O)N(Cc2ccc3c(c2)OCO3)C2CCN(Cc3ccccc3)CC2)cc1C,-8.0%,19.7%,·,10.2%,?,-0.6%
Clc1ccccc1CNC1CN2CCC1CC2 (stereo not drawn),-2.0%,-1.2%,-2.2%,2.1%,2.4%,-6.1%
N#C/C(=C\c1cccc(NC(=O)c2ccccc2Cl)c1)C(=O)NCCc1ccccc1,7.4%,-16.1%,-5.5%,1.0%,?,?
C=C1C(=O)OC2CC1C(O)CC(C)=CCCC(C)=CC(O)CC2C (stereo not drawn),6.3%[57.1 µM],-5.4%,-11.5%,-7.4%[11.4 µM],2.24µM*,?
COc1ccc(NS(=O)(=O)c2ccc3c(c2)CCCN3C(=O)C2CCC2)cc1OC,5.2%[57.1 µM],-1.1%,·,18.7%[57.1 µM],?,-2.0%
CCN(Cc1nc2cc(Cl)ccc2c(=O)[nH]1)C(=O)c1cccc(OCc2c(C)noc2C)c1,0.2%,6.9%,15.9%,1.7%,-8.5%,?
Cc1nc(C(F)(F)F)c(C(=O)N/N=C(\N)c2ccccn2)s1,-0.1%[57.1 µM],13.8%,5.9%,2.8%[57.1 µM],?,?
COc1ccc2[nH]c(C)c(CCNCc3cn(C)c4ccccc34)c2c1,-5.6%,8.0%,-4.4%,-16.8%,2.82µM*,?
Cc1cccc(CN2CCc3nc(N4CCN(c5ccccn5)CC4)ncc3C2)c1,5.3%[57.1 µM],-24.8%,·,16.1%[57.1 µM],?,0.9%
COC(=O)C1=C(c2cccc(OCc3ccccc3)c2)C[C@@H]2CC[C@H]1N2C(=O)NCc1cccc(C(F)(F)F)c1,3.3%,-1.9%,-5.4%,19.1%,11.2µM*,-4.0%
Cc1nnc(NC(=O)c2nc(S(=O)(=O)Cc3ccccc3)ncc2Cl)s1,-1.4%,1.6%,-5.7%,12.6µM*,?,?
